This is a sample that favours compounds with a hit; in the whole collection about 3% have one here.
EWS-Fli block: EWS/Fli-driven NR0B1 reporter inhibitors, primary screen, A673 cells, NR0B1 luciferase, luminescence, MLPCN library; viability-normalised; inhibition, % at 12.6 µM; 350,000 compounds, 0.67% hits;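 active = mean inhibition of at least 50% after viability correction, with every replicate also passing that limit; inconclusive = mean reaches 50% but only one of two replicates passes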;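 also: firefly luciferase signal divided by Alamar Blue viability fluorescence both relative to DMSO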
Peg3 prom inh: Peg3 promoter-driven luciferase inhibitors, primary screen, cell-based, HeLa, luciferase luminescence. HeLa PEG-Prom luciferase reporter, overnight. inhibition, % at 20 µM. 360,000 compounds, 1.7% hits. AID 588405, 2011;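 active = inhibition of at least 50% at 20 µM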
Shn3 inh set2: reduction of Shn3 3'UTR firefly luciferase signal, primary screen, Schnurri-3 inhibitor project, cell-based, Clone20 osteoblasts, set 2; AID 588674, 2011; 360,000 compounds, 0.52% hits; Clone20 osteoblast Shn3 3'UTR firefly luciferase, 24 h; inhibition, % at 12.5 µM;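 active = mean inhibition of at least 75% with every replicate also reaching 75%; inconclusive = mean inhibition at least 75% but some replicate below; inactive = mean inhibition below 75%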;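 also: 0% = median of neutral control wells and 100% = pilot-screen positive control compound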
MITF TRPM1 inh: inhibitors of MITF-dependent TRPM1 promoter reporter, primary screen, cell-based, SK-MEL-5, single point, luciferase; 330,000 compounds, 0.83% hits; inhibition, % at 12.5 µM; SK-MEL-5 TRPM1 promoter luciferase, 24 h;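 active = mean inhibition across replicates of 60% or more, whatever share of single replicates reaches that level; inconclusive = some that reach 60%, reason not given; inactive = mean inhibition across replicates below 60%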
ABHD5 PLIN5 PPI: ABHD5-PLIN5 interaction inhibitors, primary screen, cell lysate, split luciferase complementation, luminescence; Perilipin-5 (Homo sapiens) + 1-acylglycerol-3-phosphate O-acyltransferase ABHD5 (Homo …; Split G. princeps luciferase complementation, 4 h; inhibition, % at 4 µM; 360,000 compounds, 0.78% hits;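 active = inhibition above the mean inhibition across every tested compound plus 3 SD, cut at about 22% in these data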;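 also: 0% = DMSO only wells and the 100% control is not disclosed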
PAX8 inh HTS: inhibitors of PAX8-driven TPO luciferase reporter, primary screen, RMG-I cells, single concentration; inhibition, % at 12.6 µM; 360,000 compounds, 1.2% hits; AID 652154, 2013; SteadyGlo, 24 h;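 active = mean replicate inhibition at least 60% with every replicate also reaching 60%; inconclusive = only one of the two criteria is met; inactive = mean below 60% and not all replicates reaching 60%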;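 also: luciferase light reporting Pax8 driven TPO promoter activity; plate controls were median of neutral control wells for no effect and mitoxantrone controls for full effect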
ABHD5-PLIN5 conf: ABHD5-PLIN5 interaction inhibitors, confirmation, biochemical, luminescence | shares compounds with ABHD5 PLIN5 PPI | inhibition, % at 4 µM | 2,200 compounds, 67% hits; in the data active = inhibition above about 23%;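 also: 0% = DMSO vehicle wells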
HNF4 counter: HNF4 dimerization inhibitors, counter-screen for ABHD5-PLIN5 interaction inhibitor project, biochemical, split-luciferase complementation, luminescence; inhibition, % at 4 µM; shares compounds with ABHD5 PLIN5 PPI; 2,200 compounds, 77% hits;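 active = mean inhibition across replicate wells exceeding the computed hit threshold, cut at about 13% in these data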;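 also: light from luciferase halves that rejoin when HNF4 fusion proteins dimerize; 0% = DMSO only wells and the 100% control is not given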
Target sequence (P41235 whole entry, looked up, the tested form may be a part): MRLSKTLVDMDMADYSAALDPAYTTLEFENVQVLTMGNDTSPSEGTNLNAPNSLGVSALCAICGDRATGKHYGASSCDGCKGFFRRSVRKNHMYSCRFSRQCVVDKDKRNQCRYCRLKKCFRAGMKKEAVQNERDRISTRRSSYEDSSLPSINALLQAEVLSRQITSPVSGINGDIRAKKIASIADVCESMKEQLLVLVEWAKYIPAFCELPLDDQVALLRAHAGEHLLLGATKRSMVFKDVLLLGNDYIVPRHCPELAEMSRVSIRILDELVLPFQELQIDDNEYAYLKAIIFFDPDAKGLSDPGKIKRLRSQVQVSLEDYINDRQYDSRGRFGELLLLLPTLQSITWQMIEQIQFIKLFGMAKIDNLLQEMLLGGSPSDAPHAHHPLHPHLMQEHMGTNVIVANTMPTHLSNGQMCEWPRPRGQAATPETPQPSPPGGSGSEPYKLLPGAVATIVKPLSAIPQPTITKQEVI
* hit, by the source's call.

For CCCNC(=O)N[C@@H]1CC[C@H](CCn2cc(C3CCCCC3)nn2)O[C@@H]1CO the results were EWS-Fli block -6 and PAX8 inh HTS 4.
CCC1CCCCN1CCCNC(=O)c1ccc2c(c1)N(Cc1ccc(F)cc1)C(=O)c1ccccc1S2=O (stereo not given) was read as EWS-Fli block 30, Peg3 prom inh 48, Shn3 inh set2 3, MITF TRPM1 inh -1, ABHD5 PLIN5 PPI 25*, PAX8 inh HTS 35, ABHD5-PLIN5 conf 2 and HNF4 counter 8.
`N#C[C@H]1N[C@H](CO)[C@H]1c1ccc(C2=CCCC2)cc1` gave EWS-Fli block 1 and PAX8 inh HTS 6.
Screening O=C(C(=Cc1ccccc1)CN1CCCCC1)c1ccccc1 returned EWS-Fli block 58*, Peg3 prom inh 103*, Shn3 inh set2 95*, MITF TRPM1 inh 97*, ABHD5 PLIN5 PPI 47*, PAX8 inh HTS 104*, ABHD5-PLIN5 conf 77* and HNF4 counter 65*.
Screening O=C(COC(=O)C1CC1)NCCNC(=O)COC(=O)C1CC1 returned EWS-Fli block -3, Peg3 prom inh 6, Shn3 inh set2 -10, MITF TRPM1 inh -14, ABHD5 PLIN5 PPI 86*, ABHD5-PLIN5 conf 5 and HNF4 counter 1.
`Cc1c(C(=O)OCC2CCCO2)[nH]c2c1C(=O)CC(c1ccco1)C2` (stereo not given) gave Peg3 prom inh -4, Shn3 inh set2 7, MITF TRPM1 inh 20 and ABHD5 PLIN5 PPI 10.
C[C@]12c3[nH]c4cc(-c5ccco5)ccc4c3CCN1C(=O)[C@@H](CC(=O)NCCc1ccccn1)C[C@@H]2C(=O)N1CCCCC1 was read as EWS-Fli block 3, Peg3 prom inh 34, Shn3 inh set2 -8, MITF TRPM1 inh 0, ABHD5 PLIN5 PPI 42*, PAX8 inh HTS 1, ABHD5-PLIN5 conf 8 and HNF4 counter 24*.
CN(C)C(=O)c1ccc(-c2ccccc2[C@@H]2[C@@H](C#N)N(C(=O)C3CCC3)[C@@H]2CO)cc1 was read as EWS-Fli block 1 and PAX8 inh HTS -6.
Cn1c(=O)c2[nH]c(N=NNc3ccccc3F)nc2n(C)c1=O was read as EWS-Fli block -30, Peg3 prom inh -22, Shn3 inh set2 -4, MITF TRPM1 inh -4, ABHD5 PLIN5 PPI 24*, PAX8 inh HTS 1, ABHD5-PLIN5 conf 9 and HNF4 counter 14*.
COc1ccccc1N1CCN(Cc2cc(Br)c(O)c3ncccc23)CC1 was read as EWS-Fli block 31, Peg3 prom inh 20, Shn3 inh set2 70, MITF TRPM1 inh 71*, ABHD5 PLIN5 PPI 25*, PAX8 inh HTS 100*, ABHD5-PLIN5 conf 14 and HNF4 counter 14*.
For O=c1[nH][nH]c2c1[C@H](c1ccccc1)O[C@H](C1CCCCC1)C2 the results were EWS-Fli block -5, ABHD5 PLIN5 PPI 31*, PAX8 inh HTS 1, ABHD5-PLIN5 conf 34* and HNF4 counter 44*.
`CN(C)c1ccc(/C=C/c2ccc3ccccc3[n+]2C)cc1` gave Peg3 prom inh 37, Shn3 inh set2 67, MITF TRPM1 inh 88*, ABHD5 PLIN5 PPI 29*, PAX8 inh HTS -4, ABHD5-PLIN5 conf 23* and HNF4 counter 30*.
For CCC(=O)N1CC(=O)N2[C@H](CO)[C@H](c3ccc(C#CC4CCCC4)cc3)[C@H]2C1 the results were EWS-Fli block 31 and PAX8 inh HTS 20.
CCC(=O)OCC(=O)N=c1sccn1Cc1ccccc1Cl was read as EWS-Fli block 5, Peg3 prom inh 14, Shn3 inh set2 -2, MITF TRPM1 inh 10, ABHD5 PLIN5 PPI 2 and PAX8 inh HTS 9.
For COc1ccc2c3c([nH]c2c1)[C@H](CO)N(C(=O)C1CCOCC1)CC31CN(Cc2cccc(F)c2)C1 the results were EWS-Fli block -2.
For O=S(=O)(c1ccc(F)cc1)N1CN(Cc2ccco2)c2nc3ccccc3nc21 the results were Peg3 prom inh -5, Shn3 inh set2 9, MITF TRPM1 inh -8, ABHD5 PLIN5 PPI 24*, ABHD5-PLIN5 conf 28* and HNF4 counter 23*.
For COc1cc(/C=C/C=C2/CC/C(=C/C=C/c3ccc(O)c(OC)c3)C2=O)ccc1O the results were EWS-Fli block 6, Peg3 prom inh 4, Shn3 inh set2 9, MITF TRPM1 inh -3, ABHD5 PLIN5 PPI 26*, PAX8 inh HTS 3, ABHD5-PLIN5 conf 62* and HNF4 counter 68*.
Screening CCn1c(SCC(=O)N/N=C/C=C/c2ccco2)nnc1-c1ccc(OC)cc1 returned Peg3 prom inh 1, Shn3 inh set2 3, MITF TRPM1 inh -8, ABHD5 PLIN5 PPI 30*, PAX8 inh HTS 24, ABHD5-PLIN5 conf 17 and HNF4 counter 40*.
For Cc1cc(C)c(C(=O)/C=C/c2cccc3ccccc23)c(=O)[nH]1 the results were EWS-Fli block 21, Peg3 prom inh 96*, Shn3 inh set2 55, MITF TRPM1 inh 87*, ABHD5 PLIN5 PPI 54*, PAX8 inh HTS 99*, ABHD5-PLIN5 conf 64* and HNF4 counter 61*.
`COc1cc(N2C(=O)C=CC2=O)c(OC)cc1Cl` gave EWS-Fli block 28, Peg3 prom inh 106*, MITF TRPM1 inh -4, ABHD5 PLIN5 PPI 39*, PAX8 inh HTS 110*, ABHD5-PLIN5 conf 44* and HNF4 counter 104*.
O=C1C(c2ccccc2)CN1Cc1ccccc1 (stereo not given) was read as EWS-Fli block -15, Peg3 prom inh -16, Shn3 inh set2 -11, ABHD5 PLIN5 PPI 0 and PAX8 inh HTS -31.
Screening Cc1nn(CC(=O)NCCCN2CCN(Cc3ccccc3)CC2)c(=O)c2cc(-c3ccccc3)nn12 returned Peg3 prom inh -5, Shn3 inh set2 55, MITF TRPM1 inh 5, ABHD5 PLIN5 PPI -5 and PAX8 inh HTS -6.
For O=C(O)c1cc(-c2ccco2)nn1-c1ccc(Cl)cc1 the results were EWS-Fli block 6, Peg3 prom inh 15, Shn3 inh set2 -13, MITF TRPM1 inh -2, ABHD5 PLIN5 PPI 4 and PAX8 inh HTS 16.
`N#C/C(=C\c1ccc(N2CCCCC2)o1)C(N)=O` gave EWS-Fli block -13, Peg3 prom inh -72, Shn3 inh set2 -9, MITF TRPM1 inh 5, ABHD5 PLIN5 PPI 7 and PAX8 inh HTS -26.
`Cc1n[nH]c(C)c1CCc1nc2c3ccccc3nc(SCC(=O)Nc3ccccc3F)n2n1` gave Peg3 prom inh 20, Shn3 inh set2 72, MITF TRPM1 inh 42, ABHD5 PLIN5 PPI 2 and PAX8 inh HTS 43.

Assay outcomes deposited in PubChem by several laboratories.
